The nature of experiment [1]: CCTE_Simmons_CellTiterGLO_HEK293T: Viability Assessment in CCTE's Assays for Thyroperoxidase (TPO) Inhibition, Simmons Lab (AID 2283665).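 As to AC50: cells exposed to compound for 24 h before readout; actives reduce ATP signal below DMSO vehicle meaning cytotoxicity.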 Summed up:
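Cells were seeded overnight, then exposed to an eight-point series up to 87.5 uM final for 24 hours. CellTiter-Glo reagent was added and luminescence read after 20 min, giving ATP-based viability versus DMSO.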
In general terms: Cellular ATP, detected with luciferase, serves as a proxy for viable cell number.

A short description of experiment [2]: Tanguay_ZF_120hpf_OTIC_legacy: (Legacy) Oregon State University Tanguay Lab 120 Hour Post-fertilization zebrafish Assay for Otic Vesicle Malformation (AID 2283639). Summed up: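 Statically exposed wild-type 5D zebrafish embryos, kept sealed and dark at 28C through 120 hours post fertilization, were examined by brightfield microscopy for otic vesicle defects. Responses were recorded as present or absent and analysed relative to DMSO.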

Experiment [3] is described as follows: Tanguay_ZF_120hpf_PE_legacy: (Legacy) Oregon State University Tanguay Lab 120 Hour Post-fertilization zebrafish Assay for Pericardial Edema (AID 2283640). A digest of the protocol: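 Read-out is the presence or absence of pericardial edema at 120 hpf under brightfield, with gain of signal fitted against DMSO controls. Larvae (5D wild-type) were statically exposed at 28C with 0.64% final DMSO.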

Experiment [4] can be described thus: Tanguay_ZF_120hpf_BRAI_legacy: (Legacy) Oregon State University Tanguay Lab 120 Hour Post-fertilization zebrafish Assay for Brain Malformation (AID 2283641). A digest of the protocol: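 Brain malformation in Tropical 5D zebrafish was recorded as a binary endpoint after static compound exposure from early development to 120 hpf at 28C. Activity was analysed against DMSO as negative control.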

Experiment [5] can be described thus: Tanguay_ZF_120hpf_SOMI_legacy: (Legacy) Oregon State University Tanguay Lab 120 Hour Post-fertilization zebrafish Assay for Somite Malformation (AID 2283647). A digest of the protocol:
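5D WT zebrafish; chorion removed 4 hpf; 1 embryo/well from 6 hpf; static exposure to 120 hpf, 28C, 0.64% DMSO final. Endpoint: somite malformation, binary, brightfield. Mortality excluded.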

Experiment [6] is described as follows: Tanguay_ZF_120hpf_PFIN_legacy: (Legacy) Oregon State University Tanguay Lab 120 Hour Post-fertilization zebrafish Assay for Pectoral Fin Malformation (AID 2283648).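 Also: each larva judged yes or no for fin defect by brightfield with dead larvae skipped.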 A digest of the protocol:
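Scoring of pectoral fin malformation was binary, made at 120 hpf on larvae exposed statically from 6 hpf after enzymatic chorion removal. Activity was fitted upward relative to DMSO controls at 0.64% (vol/vol).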

Experiment [7] is described as follows: Tanguay_ZF_120hpf_CFIN_legacy: (Legacy) Oregon State University Tanguay Lab 120 Hour Post-fertilization zebrafish Assay for Caudal Fin Malformation (AID 2283649). Summed up: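 Embryos were collected from Tropical 5D wild-type adults and dechorionated at 4 hpf. At 6 hpf each was exposed, one per well, at 0.64% DMSO and 28C. At 120 hpf fin morphology was scored; dead embryos were excluded.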

Experiment [8] is described as follows: Tanguay_ZF_120hpf_PIG_legacy: (Legacy) Oregon State University Tanguay Lab 120 Hour Post-fertilization zebrafish Assay for Pigmentation Malformation (AID 2283650). A digest of the protocol:
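Endpoint is incidence of abnormal pigmentation at 120 hpf in dechorionated 5D zebrafish exposed singly from 6 hpf at 28C, DMSO vehicle at 0.64%. Embryos dying by 24 or 120 hpf are excluded from scoring.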

Experiment [9] is described as follows: Tanguay_ZF_120hpf_CIRC_legacy: (Legacy) Oregon State University Tanguay Lab 120 Hour Post-fertilization zebrafish Assay for Circulatory Malformation (AID 2283651). Summed up: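 Embryos are dechorionated at 4 hpf, plated one per well at 6 hpf, then held under static exposure at 28C until 120 hpf. Malformations are recorded as binary calls; mortality excludes other endpoints.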

Experiment [10] can be described thus: Tanguay_ZF_120hpf_SWIM_legacy: (Legacy) Oregon State University Tanguay Lab 120 Hour Post-fertilization zebrafish Assay for Swim Bladder Malformation (AID 2283654).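 Also: swim bladder malformation in each larva scored yes or no under brightfield.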 A digest of the protocol: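 Static waterborne exposure of single dechorionated Tropical 5D zebrafish embryos, 6–120 hpf, 28C, 0.64% DMSO final. Read-out: swim bladder malformation, present/absent, relative to DMSO negative control; trimethyltin chloride 5uM served as positive control.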

Experiment [11] is described as follows: Tanguay_ZF_120hpf_NC_legacy: (Legacy) Oregon State University Tanguay Lab 120 Hour Post-fertilization zebrafish Assay for Notochord and Tail Malformation (AID 2283656). A digest of the protocol: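 Binary scoring of notochord distortion by brightfield microscopy; embryos dying were not scored. Wild-type Tropical 5D embryos, chorion removed, exposed singly and statically from 6 to 120 hpf, 28C, sealed, 0.64% DMSO.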

Experiment [12] in a line: Tanguay_ZF_120hpf_TR_legacy: (Legacy) Oregon State University Tanguay Lab 120 Hour Post-fertilization zebrafish Assay for Touch Response (AID 2283667). A digest of the protocol:
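Readout is presence or absence of touch response in 120 hpf zebrafish larvae, assessed by brightfield observation after continuous static exposure at 28C. Final vehicle was 0.64% (vol/vol) DMSO.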

Experiment [13] in a line: CCTE_Padilla_ZF_144hpf_TERATOSCORE: (Legacy) CCTE's 144 Hour Post-fertilization zebrafish Assay Teratoscore, Padilla Lab (AID 2283679; active = hit-call score of the fitted dose curve at least 0.9, where 1 is the maximum; inactive = score below 0.9;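 also: zebrafish embryos with chorions exposed by immersion from 6-8 hpf to 5 dpf with daily renewal; teratogenicity score from eye scoring of death hatching and malformations at 144 hpf; higher score means more developmental defects relative to DMSO baseline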). Summed up:
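Larvae scored by eye at 144 hpf for death, hatching and malformations after a day in clean Hanks'. Before that, daily-renewed exposure at 80 uM (0.4% DMSO, 26C) from roughly 6-8 hpf through 5 dpf, 4 embryos per chemical.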

Experiment [14] is described as follows: STM_H9_OrnithineISnorm_perc: Stemina devTOX quickPredict H9 human embryonic stem cell (hESC)-based Assay for Ornithine (ORN) Metabolite Biomarker, Normalized (AID 2283712; active = hit-call score of the fitted dose curve at least 0.9, where 1 is the maximum; inactive = score below 0.9;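 also: ornithine released into spent medium during last day measured by mass spectrometry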). Summed up: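 Ornithine secreted by H9 hESCs after 72h compound treatment (daily media/compound renewal) was quantified in final-day media by UPLC-HRMS. Values are isotope-standard-normalized, expressed relative to 0.1% DMSO, fitted in positive direction.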

A short description of experiment [15]: STM_H9_CystineISnorm_perc: Stemina devTOX quickPredict H9 human embryonic stem cell (hESC)-based Assay for Cystine (CYSS) Metabolite Biomarker, Normalized (AID 2283713; active = hit-call score of the fitted dose curve at least 0.9, where 1 is the maximum; inactive = score below 0.9). A digest of the protocol:
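Cells are held undifferentiated and treated for 72h, receiving fresh medium with compound every 24h. Cystine secreted during the final day is quantified by UPLC-HRMS against a labeled spike-in, then expressed relative to the DMSO vehicle median.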

Read-out in experiment [16]: kallikrein-3 (KLK3), KLK3 (gene 354)
The experiment can be described thus: LTEA_HepaRG_KLK3: Life Technologies and Expression Analysis (LTEA) Assay for kallikrein-3 (KLK3) using HepaRG (AID 2283652; active = hit-call score of the fitted dose curve at least 0.9, where 1 is the maximum; inactive = score below 0.9). As to conditions: mRNA level, 48 h; actives raise or lower the signal. Summed up: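 KLK3 transcript levels were measured by TaqMan qRT-PCR with normalisation to three housekeeping genes. HepaRG cultures received chemicals for 48 h at up to 100 uM (half-log, 8 points, 0.5% DMSO vehicle), fitted in both directions against DMSO.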

Read-out in experiment [17]: solute carrier (SLC22A6), SLC22A6 (gene 9356)
The experiment can be described thus: LTEA_HepaRG_SLC22A6: Life Technologies and Expression Analysis (LTEA) Assay for solute carrier (SLC22A6) using HepaRG (AID 2283653; active = hit-call score of the fitted dose curve at least 0.9, where 1 is the maximum; inactive = score below 0.9). To be noted: mRNA level, 48 h; actives raise or lower the signal. A digest of the protocol:
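This endpoint tracks SLC22A6 mRNA induction or suppression in human HepaRG cultures after 48 h dosing, concentrations reaching 100 uM. Values derive from bidirectional fitting against DMSO controls.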

Read-out in experiment [18]: solute carrier (SLC10A1), SLC10A1 (gene 6554)
The experiment can be described thus: LTEA_HepaRG_SLC10A1: Life Technologies and Expression Analysis (LTEA) Assay for solute carrier (SLC10A1) using HepaRG (AID 2283657; active = hit-call score of the fitted dose curve at least 0.9, where 1 is the maximum; inactive = score below 0.9). To be noted: mRNA level, 48 h; actives raise or lower the signal. A digest of the protocol: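 Cryopreserved HepaRG cells are thawed, plated and cultured 48 h; medium is then switched to serum-free induction medium and chemicals added (8 points, max 100 uM, 0.5% DMSO). After 48 h, RNA is isolated and SLC10A1 quantified by qRT-PCR.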

Read-out in experiment [19]: matrix metalloproteinase-1 (MMP1), MMP1 (gene 4312)
The experiment can be described thus: LTEA_HepaRG_MMP1: Life Technologies and Expression Analysis (LTEA) Assay for matrix metalloproteinase-1 (MMP1) using HepaRG (AID 2283658; active = hit-call score of the fitted dose curve at least 0.9, where 1 is the maximum; inactive = score below 0.9). As to conditions: mRNA level, 48 h; actives raise or lower the signal. Summed up:
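Bidirectional concentration-response fitting relative to 0.5% DMSO gives the endpoint, derived from MMP1 mRNA levels (qRT-PCR) in human HepaRG cells treated 48 h with chemicals up to 100 uM.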

Read-out in experiment [20]: Cytochrome P450 (CYP24A1_1), CYP24A1 (gene 1591)
The experiment can be described thus: LTEA_HepaRG_CYP24A1_1: Life Technologies and Expression Analysis (LTEA) Assay for Cytochrome P450 (CYP24A1_1) using HepaRG (AID 2283671; active = hit-call score of the fitted dose curve at least 0.9, where 1 is the maximum; inactive = score below 0.9). As to conditions: mRNA level, 48 h; actives raise or lower the signal. Summed up: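 Cultures of human HepaRG were treated in duplicate for 48 h (0.5% DMSO vehicle, highest dose 100 uM). CYP24A1 mRNA by qRT-PCR, normalized to ACTB, GAPDH, POLR2A.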

“And” between values parts separate entries of the source, which are not always exact repeats. Equal entries are not always repeated. Results filed as inconclusive are left out. The source made the active and inactive calls. The calls were made as follows, unless noted: active = hit-call score of the fitted dose curve at least 0.9, where 1 is the maximum; inconclusive = response in the unintended direction; inactive = score below 0.9.

`CN(N=O)C(N)=O`: in [1], the compound was classed as inactive.

Take `N#CCC#N`: the call in [1] was inactive.

`CC(C)(C)c1ccccc1O`: the compound was called inactive in experiment [2], in experiment [3], in experiment [4], in [5], in experiment [6] and in experiment [7]. For the same compound, the call in experiment [8], in experiment [9], in experiment [10] and in [11] was inactive. The AC50 in [1] was 55.4 µM (active).

As to `Clc1cccc(Cl)c1`, the outcome in experiment [2], in experiment [3], in experiment [5], in experiment [6], in experiment [9] and in experiment [10] was inactive.

For `O=C(O)C1(c2ccc3c(c2)OC[C@H](Cc2ccc(-c4ccccc4)cc2)[C@H]3O)CCCC1`, the result in experiment [2], in [3], in experiment [4], in experiment [5], in [8] and in experiment [9] was inactive. Further, the call in [10] and in [12] was inactive. Also, the AC50 in [1] is 13.3 µM (active); in [13], 13.5 µM (active).

Take `COc1ccc(N)cc1`: the concentration at half-maximal activity (AC50) in [1] was 4.71 µM (active).

Regarding `O=c1[nH]c(=O)n(Cl)c(=O)n1Cl`, the compound was called inactive in experiment [1].

As for `Nc1ncn[nH]1`, the compound was called inactive in [1], in experiment [14] and in [15].

`O=C(N[C@H]1CN2CCC1CC2)c1ccc2c(c1)OCCO2`: the result in [2], in [3], in experiment [4], in experiment [5], in experiment [6] and in experiment [7] was inactive. For the same compound, the compound was classed as inactive in experiment [8], in experiment [9], in experiment [10] and in experiment [11].

In the case of `O=C(NC(=O)c1c(F)cccc1F)Nc1ccc(Cl)cc1`, the call in experiment [1] was inactive.

`O=S1(=O)OC(c2cc(Br)c(O)c(Br)c2)(c2cc(Br)c(O)c(Br)c2)c2ccccc21`: in experiment [1], the concentration at half-maximal activity (AC50) was 11.1 µM (active).

For the compound `CCCCCCCCCCCCOS(=O)(=O)O`, the half-maximal activity concentration (AC50) in experiment [1] was 31.9 µM (active) and 92.3 µM (active).

Turning to `Oc1cc(Cl)c(Cl)cc1Cl`, the call in experiment [2], in experiment [3], in [4], in experiment [5], in [6] and in experiment [7] was inactive. The outcome in experiment [8], in [9], in [10], in experiment [11] and in experiment [12] was inactive. The AC50 in [13] is 5.5 µM (active).

Turning to `Nc1ccc(N)cc1`, in experiment [1], the half-maximal activity concentration (AC50) was 32 µM (active).

With `CCCCCCCCCCCCc1cccc(S(=O)(=O)O)c1`, the outcome in experiment [2], in experiment [3], in experiment [4], in [5], in [6] and in experiment [9] was inactive. In addition, the call in [10], in experiment [11] and in experiment [12] was inactive. The concentration at half-maximal activity (AC50) in [1] is 30.4 µM (active); in [13] it was 53 µM (active).

Turning to `N#CS`, the outcome in [1], in experiment [14] and in [15] was inactive.

`Cc1cc(C)cc(C)c1`: the outcome in experiment [2], in [3], in [4], in [6], in experiment [7] and in experiment [8] was inactive. For the same compound, the call in experiment [9], in experiment [16], in experiment [17], in [10], in experiment [18] and in [19] was inactive. For the same compound, the call in experiment [12] and in experiment [20] was inactive.

A word on the AC50: it is the concentration giving half of the maximal activity seen.

These data come from PubChem BioAssay (EPA / NIEHS).
